This experiment can be described thus: NCI Yeast Anticancer Drug Screen. Data for the mec2-1 strain (AID 157). Conditions: S. cerevisiae mec2-1 strain, stronger effect = higher value. Here is the method:
Growth inhibition of yeast strains with defined genetic alterations is measured as a screen for potential anti-cancer activity. Selected strains with alterations in DNA damage repair or cell cycle control were exposed to compounds and growth inhibition was measured relative to vehicle treated controls. The strain used in this assay is mec2-1

The mark [1] stands for this setting: at 5.0 µM (retest, dose inferred, filed as 0.5).
The mark [2] stands for this setting: at 50.0 µM (retest, dose inferred, filed as 5.0).

Several values for one entry are separate records, joined by “and”; a condition that tells them apart may be missing. Equal values may be shown once. Compounds without any hit were thinned out: in the full panel of roughly 79,000, 15% have a hit. Where a structure was tested more than once in an assay, its records may differ in their call. Activity calls are given as the source filed them. No stated cut-off is given here; in the data, active means growth inhibition above about 70%; inactive means the rest. Where a SMILES comes first, the peptide text is derived from it. [ ]: non-standard residue; d: D form. ξ: configuration not given here. ξV = CC(C)C(N)C(=O)O

`CCC(C)[P+](c1ccccc1)(c1ccccc1)c1ccccc1` (configuration not stated): the growth inhibition by setting is: under setting [1], 18% (inactive); under setting [2], 60% (inactive); (at 50.0 µM) 66% (inactive) and 29.6% (inactive).

On to `CC(C)C(NC(=O)CN)C(=O)O` (configuration not stated) (H-Gly-[ξV]-OH), for which the growth inhibition by setting is: under setting [1], -46% (inactive); under setting [2], -52% (inactive); (at 50.0 µM) 3.95% (inactive) and -7.6% (inactive) and -21.6% (inactive).

As for `O=C(Nc1ccc(C(=O)O)c(O)c1)c1ccccc1`, the growth inhibition under setting [1] is -12% (inactive); the growth inhibition under setting [2] was -26% (inactive); the growth inhibition (at 50.0 µM) is 0.7% (inactive) and -0.4% (inactive).

For `C/C(=N\NC(=S)N1CCN(c2ccccn2)CC1)c1nccs1`, the growth inhibition reads like this: under setting [1], 43% (inactive); under setting [2], 99% (active); (at 50.0 µM) 91.6% (active).

`CCC(C)(C)c1cc(O)c(C(C)(C)CC)cc1O`: the growth inhibition under setting [1] is 3% (inactive); the growth inhibition under setting [2] was 67% (inactive); the growth inhibition (at 50.0 µM) is -22.4% (inactive) and 93.3% (active).

Turning to `CC(C)(C)OC(=O)NCCc1cccc2c1oc1c(CCC(=O)O)cccc12`, the growth inhibition was -1% (inactive) under setting [1], 95% (active) under setting [2] and 78.4% (active) (at 50.0 µM).

For `CCOC(=O)C1=C(C(=O)c2ccc(OC)cc2)C(c2c(Cl)cccc2Cl)C(C(=O)c2ccc(OC)cc2)=C(C(=O)OCC)N1`, the growth inhibition reads like this: under setting [1], 6% (inactive); under setting [2], 35% (inactive); (at 50.0 µM) 71% (active).

As for `CC(C)C(NC(=O)C(N)CCC(=O)O)C(=O)O` (stereo not drawn) (H-Glu-Val-OH; configuration not given here), the growth inhibition runs as follows: under setting [1], -1% (inactive); under setting [2], 5% (inactive); (at 50.0 µM) 2.15% (inactive).

Take `O/N=C(\CC(O)(C(F)(F)F)C(F)(F)F)c1cccc(Cl)c1`: the growth inhibition by setting is: under setting [1], 17% (inactive); under setting [2], 98% (active); (at 50.0 µM) 93.6% (active).

In the case of `COc1ccc(NC(=O)C(=O)NO)c(OC)c1`, the growth inhibition runs as follows: under setting [1], -2% (inactive); under setting [2], 96% (active); (at 50.0 µM) 91.1% (active).

For `CN1CCCc2cc(/C=C\c3ccnc4ccccc34)ccc21`, the growth inhibition is -10% (inactive) under setting [1], 97% (active) under setting [2] and 97.1% (active) (at 50.0 µM).

As for `CCCN(CCC)C(=S)N/N=C/c1ccccn1`, the growth inhibition reads like this: under setting [1], 99% (active); under setting [2], 100% (active); (at 50.0 µM) 93.1% (active).

With `CN1CCN(CN2C(=O)C3C4C=CC(C3C2=O)C2C3C(=O)N(CN5CCN(C)CC5)C(=O)C3C42)CC1` (configuration not stated), the growth inhibition under setting [1] was 1% (inactive); the growth inhibition under setting [2] was 30% (inactive); the growth inhibition (at 50.0 µM) is -28.4% (inactive) and 11.8% (inactive) and -15.2% (inactive).

In the case of `CCC1CCCC(=O)C1` (configuration not stated), the growth inhibition runs as follows: under setting [1], -1% (inactive); under setting [2], -5% (inactive); (at 50.0 µM) 53.6% (inactive).

Values taken from PubChem BioAssay (NCI).
